Measurements as given in PubChem BioAssay (NCATS).
Inconclusive results are not listed. Unmarked numbers belong to inactive results. Active and inactive are the calls of the source. The call rests on the fitted dose curve; in most records, active means well fitted curve in the direction sought with a large enough effect; inconclusive means small, poorly fitted or top-dose-only effect, or another doubt; inactive means no such curve, though single readings can be large; an effect the other way counts as inactive or inconclusive.

test: qHTS assay for small molecule disruptors of mitochondrial membrane potential screened against the NCATS CANVASS Library (AID 1347389); settings: HepG2 mitochondrial membrane potential, m-MPI red/green ratio, 1.5 h; series mostly up to 46.1 µM; activity change, negative = depolarization: at the top concentration; further: nearly all actives have a fitted effect of over 60% in size
Summary of the method: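 Compounds tested in 11-point qHTS series on HepG2 cells for 1 hr; membrane-potential dye added for 30 min at 37C. Lower red-to-green ratio indicates loss of potential.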
On the % scale 0 is the no-effect control and ±100 the full control effect; potency means the concentration at half of the fitted maximal effect.

SMILES	Potency	activity change, negative = depolarization
COc1cc(/C=C/C(=O)OC[C@@H](Cc2ccc(O)c(OC)c2)[C@@H](COC(=O)/C=C/c2ccc(O)c(OC)c2)Cc2ccc(O)c(OC)c2)ccc1O	7.41 µM (active)	–
C[C@]12CCC[C@](C)(C(=O)O)[C@@H]1CC[C@@]1(C)c3cocc3CC[C@H]21	–	-4.57%
COc1c(O)cc2c(c1O)C(=O)c1c(coc1C)C2=O	10.5 µM (active)	–
CC(C)C[C@@H]1c2c(O)c(C=O)c(O)c(C=O)c2O[C@]2(C)C=C[C@@H](C(C)C)C[C@H]12	–	-33.2%
COc1cc2c(c(O)c1O)C(=O)c1c(coc1C)C2=O	10.5 µM (active)	–
CO[C@H]1[C@@H](OC(=O)/C(C)=C\[C@@H]2O[C@@H]2[C@H]2O[C@H]2C)[C@H](O)[C@H](OCC23C[C@@H]4[C@H](C)CC[C@H]4C4(C=O)CC2C=C(C(C)C)C34C(=O)O)O[C@@H]1C (stereo partly drawn)	–	-22%

test: Secretion counterscreen for inhibitors of the SERCaMP assay screened against the NCATS CANVASS Library (AID 1347390); settings: SH-SY5Y constitutive GLuc secretion, luminescence, 20 h; series mostly up to 76.6 µM; activity change, negative = inhibition: at the top concentration;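 further: light from luciferase secreted into medium read as a measure of general secretion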
Summary of the method: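 SH-SY5Y-GLuc STOP cells; 4 h attach; cpds 0.001 - 77 uM (qHTS, 11 pts), 20 h 37C/5% CO2; coelenterazine in glow buffer; luminescence, 5 s exposure.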

SMILES	activity change, negative = inhibition	Potency
Cc1occ2c1C(=O)c1c(cc(O)c(O)c1O)C2=O	-12.1%	–
O=C1CC2OCC=C3CN4C5CC3C2[C@@H]2N1c1ccccc1[C@]52C[C@@H]4C1=C[C@H]2C3CC4N(CC[C@@]45c4ccccc4N(C1=O)[C@@H]25)C/C3=C/CO (stereo partly drawn)	20.3%	–
CCC(=O)CCCCC[C@@H]1NC(=O)[C@H]2CCCCN2C(=O)[C@H](C(C)C)NC(=O)[C@H](Cc2cn(OC)c3ccccc23)NC1=O	223%	–
C/C=C(/C)c1c(Cl)c(O)c(C)c2c1Oc1c(Cl)c(O)c(Cl)c(C)c1C(=O)O2	-13%	–
C=C1CC[C@@H](O[C@H]2C[C@@](O)([C@H](C)NC(=O)c3[nH]c(C)c(Cl)c3Cl)[C@H](O)[C@@H](C)O2)[C@@H]2C=C[C@H](C)C(/C(O)=C3/C(=O)[C@H](C(C)C)N([C@@H]4O[C@H](C)[C@H](OC(N)=O)[C@H](OC(C)=O)[C@@H]4OC)C3=O)[C@@H]12 (stereo partly drawn)	-31.3%	–
COc1ccc([C@@H]2CC(=O)c3c(cc(O)c(C/C=C(\C)CCC=C(C)C)c3O)O2)cc1	35.7% [at 15.3 µM]	–
C[n+]1cc2cc(C(N)=O)[nH]c3c(=N)c(Cl)c(N)c1c23	-28.1%	–
C/C1=C/[C@@H](C)[C@H](O)[C@@H](O)/C=C/CC/C=C/C(=O)O[C@@H]1[C@H](C)C(=O)CCCC1CC(=O)NC(=O)C1	10.9%	–
C=C[C@](Cl)(CBr)CCC=C(C)C	-27.3%	–
COc1cc2c(cc1OC)[C@@H](c1ccc3c(c1)OCO3)C(C)C(C)C2=O (stereo partly drawn)	-35.5%	–
C[C@H]1C=C[C@H]2CCCC[C@@H]2[C@H]1C(=O)[C@H]1CC2=C(C(=O)O)CCN2C1=O	-15%	–
C/C(=C\[C@H](C)C(=O)/C=C/CC1CC(=O)NC(=O)C1)[C@@H]1OC(=O)/C=C/CC/C=C/C[C@@H](O)[C@@H]1C	–	10.8 µM (active)
CC(C)[C@]12CC[C@@]3(C)[C@H](C)CC[C@H](O)[C@@]3(CC1)c1cc3c(cc12)[nH]c1ccccc13	-6.34%	–
C/C=C1/CN2C3CC1C1C=CC(=O)N4c5ccccc5[C@@]3(C[C@@H]2C2=C[C@H]3C5CC6N(CC[C@@]67c6ccccc6N(C2=O)[C@@H]37)C/C5=C/C)[C@H]14 (stereo partly drawn)	–	34.3 µM (active)
CC(C)=CCC[C@]12c3cc4c(cc3CC[C@@]1(C)[C@H](C)CC[C@@H]2O)[nH]c1ccccc14	4.37%	–
Oc1ccc(C2Oc3cc(O)c4c(c3[C@@H]2c2cc(O)cc(O)c2)[C@H]2C(c3ccc(O)cc3)c3c(O)cc5c(c3[C@H]2C4c2ccc(O)cc2)[C@H](c2cc(O)cc(O)c2)C(c2ccc(O)cc2)O5)cc1 (stereo partly drawn)	9.68%	–
C[C@]12CCC[C@](C)(C(=O)O)[C@@H]1CC[C@@]1(C)c3cocc3CC[C@H]21	49.5%	–
COc1c(O)cc2c(c1O)C(=O)c1c(coc1C)C2=O	-11.9%	–
CC(C)C[C@@H]1c2c(O)c(C=O)c(O)c(C=O)c2O[C@]2(C)C=C[C@@H](C(C)C)C[C@H]12	-11.9%	–
COc1cc2c(c(O)c1O)C(=O)c1c(coc1C)C2=O	–	27.2 µM (active)
CO[C@H]1[C@@H](OC(=O)/C(C)=C\[C@@H]2O[C@@H]2[C@H]2O[C@H]2C)[C@H](O)[C@H](OCC23C[C@@H]4[C@H](C)CC[C@H]4C4(C=O)CC2C=C(C(C)C)C34C(=O)O)O[C@@H]1C (stereo partly drawn)	-4.16%	–
CC[C@H]1[C@H](C)[C@H](c2cc(OC)c(OC)cc2OC)[C@@H](C)[C@H](c2cc(OC)c(OC)cc2OC)[C@@]12C=C(OC)C(=O)C=C2OC	-31.8%	–
